Screening results as filed in PubChem BioAssay.
Rows were chosen to be rich in hits. Some 11% of all compounds tested hit in one or more screens of this group.
JMJD2A Tudor inh: qHTS Assay for Inhibitors of JMJD2A-Tudor Domain; Lysine-specific demethylase 4A (Homo sapiens), O75164; AlphaScreen JMJD2A-Tudor / H3K4me3 peptide binding; Potency, µM (doses to about 114 µM), usual class: inhibitors; 390,000 tested, 4.4% active; AID 504339, 2011; note: nearly all actives have a fitted effect of over 50% in size
HP1b chromo inh: HTS for Inhibitors of HP1-beta Chromodomain Interactions with Methylated Histone Tails | Chromobox protein homolog 1 (Homo sapiens), P83916 | AlphaScreen HP1-beta / biotin-H3K9me3 peptide binding | Potency, µM (top dose mostly 114 µM), usual class: inhibitors | 390,000 tested, 0.56% active; note: nearly all actives have a fitted effect of over 70% in size
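AlphaScreen: HP1-beta (50 nM) preformed 30 min with biotin-H3(1-18)K9me3 peptide (50 nM) in PBS pH 7.4, 0.01% Tween-20. Compound added for 30 min at RT, then streptavidin donor/nickel chelate acceptor beads (10 ug/mL) for 30 min.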
PI5P4Ka inh: qHTS for Inhibitors of phosphatidylinositol 5-phosphate 4-kinase (PI5P4K); Phosphatidylinositol 5-phosphate 4-kinase type-2 alpha (Homo sapiens), P48426; max response, %; AID 652105, 2013; 330,000 tested, 1.2% active; PI5P4Kalpha enzyme, ADP-Glo luminescence, 60 min; stronger effect = lower value; active = max response of -50% or lower; inconclusive = between -30% and -50%; inactive = -30% or higher; note: value at the top dose of about 77 µM
Target sequence (P48426 whole entry, looked up): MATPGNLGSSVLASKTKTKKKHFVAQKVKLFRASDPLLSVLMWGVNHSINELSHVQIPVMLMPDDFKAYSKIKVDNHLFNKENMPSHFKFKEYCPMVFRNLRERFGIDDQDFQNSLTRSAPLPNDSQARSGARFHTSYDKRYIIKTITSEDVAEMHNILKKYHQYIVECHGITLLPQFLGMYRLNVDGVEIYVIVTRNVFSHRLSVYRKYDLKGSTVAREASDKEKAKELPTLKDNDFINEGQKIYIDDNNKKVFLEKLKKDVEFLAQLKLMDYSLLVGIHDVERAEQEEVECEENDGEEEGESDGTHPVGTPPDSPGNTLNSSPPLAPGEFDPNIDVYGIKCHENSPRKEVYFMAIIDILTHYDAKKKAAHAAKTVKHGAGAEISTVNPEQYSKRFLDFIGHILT
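ADP-Glo luminescence end-point read after a 60 min room-temperature kinase reaction of PI5P4Kalpha plus substrate, initiated with ATP at 5 microM final. Buffer: 0.038 M HEPES pH 7.4, EGTA, 0.1% CHAPS, 5% DMSO.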
L3MBTL1 block: qHTS Assay for the Inhibitors of L3MBTL1 | AlphaScreen L3MBTL1–H3K9me1 peptide binding | Potency, µM (top dose mostly 57.1 µM), usual class: inhibitors | Lethal(3)malignant brain tumor-like protein 1 (Homo sapiens), Q9Y468 | 230,000 tested, 0.66% active; note: nearly all actives have a fitted effect of over 60% in size
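L3MBTL1 (50 nM) pre-complexed 30 min with biotinylated H3(1-15)K9me1 peptide (75 nM), then compounds added for 30 min at room temperature; AlphaScreen streptavidin donor/nickel chelate acceptor beads (10 ug/mL final) read after 30 min dark incubation.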
BAZ2B block: qHTS Assay for Inhibitors of BAZ2B; Bromodomain adjacent to zinc finger domain protein 2B (Homo sapiens), Q9UIF8; AlphaScreen BAZ2B-H3K14Ac peptide displacement; Potency, µM (titrated, usually from 114 µM), actives largely listed as inhibitors; 360,000 tested, 4.4% active; note: nearly all actives have a fitted effect of over 60% in size
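Protein-peptide AlphaScreen: BAZ2B 50 nM, b-H3K14Ac 50 nM, 1x PBS pH 7.4 + 0.01% Tween-20. Preincubation 30 min RT; cpd 30 min RT (top 110 uM); beads 20 min RT, light-protected.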
G9a inh: qHTS Assay for Inhibitors of Histone Lysine Methyltransferase G9a. G9a H3K9 monomethylation, AlphaScreen, 2 h. Potency, µM (titrated, usually from 102 µM), most hits filed as inhibitors. 350,000 tested, 8.8% active; note: nearly all actives have a fitted effect of over 75% in size
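G9a (20 nM) preincubated 15 min RT with compounds, then 500 nM biotinylated H3K9 peptide and 20 uM SAM added; 2 h RT reaction. Monomethyl-H3K9 product detected by AlphaScreen with anti-H3K9me1 antibody, streptavidin donor and anti-rabbit IgG acceptor beads.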
Of the large screens only hits and unclear results are named; the others gave an inactive call. Unless noted, calls come from the whole dose curve; as a rule, active = well fitted inhibition curve with a large enough effect; inconclusive = small, poorly fitted or top-dose-only effect; inactive = no such curve, though single readings can be large or run the other way.

CC1CN(CCOc2ccccc2C(C)C)CC(C)O1 (centres undefined)	JMJD2A Tudor inh 22µM, HP1b chromo inh inconclusive, BAZ2B block inconclusive, G9a inh 10µM
Cc1ccc(C2CC(=O)Oc3ccc(O)cc32)cc1 (centres undefined)	G9a inh 11µM (no result: JMJD2A Tudor inh, HP1b chromo inh, PI5P4Ka inh, L3MBTL1 block, BAZ2B block)
Cc1cccc(C(CC(=O)NCc2ccco2)c2ccccc2)c1O (centres undefined)	BAZ2B block inconclusive, G9a inh 44.7µM
Cc1cc(N2C(=O)C(O)=C(C(=O)c3ccco3)C2c2cccnc2)no1 (centres undefined)	none (no result: JMJD2A Tudor inh, HP1b chromo inh, PI5P4Ka inh)
N/C(Cc1ccc([N+](=O)[O-])cc1)=N\OC(=O)c1cccc(Br)c1	none
O=C(O)c1cccc(S(=O)(=O)Nc2ccc([N+](=O)[O-])cc2O)c1	JMJD2A Tudor inh inconclusive, G9a inh 22µM
O=C(N/N=C/c1ccccn1)c1sc2ccccc2c1Cl	JMJD2A Tudor inh inconclusive, L3MBTL1 block inconclusive, BAZ2B block 40µM (no result: G9a inh)
CN(C)c1ccc(/C=C/c2cc[n+]([O-])cc2)cc1	G9a inh 50µM (no result: JMJD2A Tudor inh, HP1b chromo inh, PI5P4Ka inh)
COc1ccc(S(=O)(=O)n2nc(C)c(S(=O)(=O)N3CCCCCC3)c2C)cc1OC	JMJD2A Tudor inh inconclusive (no result: PI5P4Ka inh, L3MBTL1 block)
Cc1cc(C2=NNC(=Nc3ccccc3)SC2)c(C)n1C	JMJD2A Tudor inh inconclusive, HP1b chromo inh inconclusive, PI5P4Ka inh inconclusive, BAZ2B block inconclusive, G9a inh 8.9µM (no result: L3MBTL1 block)
S=c1[nH]nc(Cn2nnc3ccccc32)n1-c1ccccc1	JMJD2A Tudor inh 6.3µM, G9a inh 32µM
O=C(N/N=C\c1ccc(Cl)s1)c1ccc(Cn2cccn2)o1	JMJD2A Tudor inh 50µM
COc1cccc(OC)c1C(=O)Nc1ccc(N2CCCC2)cc1	JMJD2A Tudor inh inconclusive, BAZ2B block inconclusive, G9a inh 12.6µM
COc1ccccc1C(=O)Nc1ccc(N2CCCCC2)cc1	JMJD2A Tudor inh 56.2µM, HP1b chromo inh inconclusive, BAZ2B block inconclusive, G9a inh 50.1µM (no result: L3MBTL1 block)
Cc1[nH]c2ccccc2c1C(c1ccccn1)N1CCC(C(N)=O)CC1 (centres undefined)	JMJD2A Tudor inh inconclusive, G9a inh 1.6µM (no result: BAZ2B block)
CC(C)(C)NC(=O)NC(=O)CSc1ccc(S(=O)(=O)N2CCOCC2)cn1	JMJD2A Tudor inh 79µM, G9a inh 5.6µM
Fc1ccc(C2CCNCC2COc2ccc3c(c2)OCO3)cc1 (centres undefined)	JMJD2A Tudor inh inconclusive, HP1b chromo inh inconclusive, BAZ2B block inconclusive, G9a inh 50µM (no result: L3MBTL1 block)
COc1ccccc1C(=O)Nc1cc(C)on1	none
O=C1c2oc3ccccc3c(=O)c2C(c2ccc(Br)cc2)N1c1ccccn1 (centres undefined)	none (no result: PI5P4Ka inh, L3MBTL1 block)
CC(NC(=O)COC(=O)c1ccco1)C12CC3CC(CC(C3)C1)C2 (centres undefined)	none (no result: PI5P4Ka inh, L3MBTL1 block, BAZ2B block, G9a inh)
CCN(CC)CCN1C(=O)C(O)=C(C(=O)c2ccco2)C1c1ccccn1 (centres undefined)	JMJD2A Tudor inh 89µM, BAZ2B block inconclusive, G9a inh 11µM (no result: L3MBTL1 block)
CN1C/C(=C\c2ccc(N3CCOCC3)cc2)C(=O)/C(=C/c2ccc(N3CCOCC3)cc2)C1	JMJD2A Tudor inh inconclusive, HP1b chromo inh inconclusive, BAZ2B block 50µM, G9a inh inconclusive
Cc1nc(N2CCOCC2)c2c(C(=O)N3CCN(c4ccccc4F)CC3)c(C)oc2n1	none (no result: PI5P4Ka inh, L3MBTL1 block)
CCCN(CCC)CCOc1cc(C)ccc1C(C)C	JMJD2A Tudor inh 3.2µM, HP1b chromo inh inconclusive, BAZ2B block inconclusive, G9a inh 18µM
CC(C)CCNC(=O)C1CCN(S(=O)(=O)c2ccc3nc4c(c(C(=O)O)c3c2)CCCCC4)CC1	none (no result: L3MBTL1 block)
O=C(CN1C(=O)COc2ccc(S(=O)(=O)N3CCOCC3)cc21)N1CCN(c2ccccc2F)CC1	none (no result: PI5P4Ka inh, L3MBTL1 block)
